In PubChem BioAssay (NCI):
The panel holds about 79,000 compounds, 15% with a hit somewhere; the sample as a whole holds those more often. A number with no mark means an inactive call. Activity calls are given as the source filed them. No stated cut-off is given here; in the data, active means growth inhibition above about 70%; inactive means the rest.

Assays:
[1] = NCI Yeast Anticancer Drug Screen. Data for the rad50 strain (AID 155);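 further: 0% = growth of vehicle-only cultures of the same strain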; conditions: S. cerevisiae rad50 strain growth inhibition, hits give high values
How it was run: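 Inhibition values express reduced yeast growth in compound-treated cultures relative to vehicle-treated controls.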

[2] = NCI Yeast Anticancer Drug Screen. Data for the mec2-1 strain (AID 157); conditions: S. cerevisiae mec2-1 strain, hits give high values
How it was run: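 Mutant yeast (mec2-1) grown with compound; growth inhibition relative to vehicle control reported.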

[3] = NCI Yeast Anticancer Drug Screen. Data for the sgs1 mgt1 strain (AID 161);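 further: 0% = growth of cultures given vehicle only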; conditions: S. cerevisiae sgs1 mgt1 strain, hits give high values
How it was run: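 Growth of a repair-deficient yeast mutant was monitored after compound treatment and expressed as inhibition relative to vehicle-treated cultures.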

[4] = NCI Yeast Anticancer Drug Screen. Data for the cln2 rad14 strain (AID 165);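 further: 0% = growth equal to vehicle treated cultures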; conditions: S. cerevisiae cln2 rad14 strain, hits give high values
How it was run: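 Readout is yeast growth inhibition versus vehicle-treated controls, using a strain with cln2 and rad14 alterations exposed to compound.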

[5] = NCI Yeast Anticancer Drug Screen. Data for the bub3 strain (AID 167); conditions: S. cerevisiae bub3 mutant strain, hits give high values
How it was run: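 Steps: expose the mutant yeast strain to compound; grow alongside vehicle-treated cultures; measure growth; express inhibition against the vehicle cultures.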

[6] = NCI Yeast Anticancer Drug Screen. Data for the mlh1 rad18 strain (AID 175); conditions: S. cerevisiae mlh1 rad18 strain growth inhibition, hits give high values
How it was run: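 Genetically defined yeast (DNA repair-deficient) exposed to compounds; growth inhibition determined relative to vehicle.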

[7] = at 5.0 µM (retest, dose inferred, filed as 0.5)
[8] = at 50.0 µM (retest, dose inferred, filed as 5.0)

Structure (SMILES) | growth inhibition [1, 7] | growth inhibition [1, 8] | growth inhibition ([1]; at 50.0 µM) | growth inhibition [2, 7] | growth inhibition [2, 8] | growth inhibition ([2]; at 50.0 µM) | growth inhibition [3, 7] | growth inhibition [3, 8] | growth inhibition ([3]; at 50.0 µM) | growth inhibition [4, 7] | growth inhibition [4, 8] | growth inhibition ([4]; at 50.0 µM) | growth inhibition [5, 7] | growth inhibition [5, 8] | growth inhibition ([5]; at 50.0 µM) | growth inhibition [6, 7] | growth inhibition [6, 8] | growth inhibition ([6]; at 50.0 µM)
Cc1ccc(O)c2c(NCCCCCCNc3cc(C)[n+](C)c4c(C)ccc(O)c34)cc(C)[n+](C)c12 | -1% | 87% (active) | 89% (active) | 0% | 76% (active) | 90.4% (active) | -1% | 71% (active) | 92.7% (active) | 5% | 60% | 72.7% (active) | -6% | 76% (active) | 77.5% (active) | -2% | 84% (active) | 90.2% (active)
Clc1ccc(/C=C\c2ccncc2)cc1 | 3% | 58% | 48.2% | 4% | 51% | 44.9% | 4% | 59% | 29.1% | 1% | 7% | 29.7% | 4% | 39% | 30% | -1% | 32% | 62%
S=C(NCCNC(=S)[S][Sn]([c]1ccccc1)([c]1ccccc1)[c]1ccccc1)[S][Sn]([c]1ccccc1)([c]1ccccc1)[c]1ccccc1 | 97% (active) | 93% (active) | 89.8% (active) | 98% (active) | 96% (active) | 90.8% (active) | 97% (active) | 94% (active) | 91.5% (active) | 96% (active) | 93% (active) | 87.9% (active) | 98% (active) | 94% (active) | 90% (active) | 98% (active) | 91% (active) | 89.8% (active)
O=C(O)c1ccc2c3c(ncnc13)-c1ccccc1C2=O | 22% | 96% (active) | 62% | 43% | 98% (active) | 45% | 10% | 86% (active) | 61% | 36% | 88% (active) | 34.5% | 36% | 90% (active) | 55.5% | 28% | 98% (active) | 74.6% (active)
O=S=C(c1ccccc1)N(Cc1ccccc1)Cc1ccccc1 | -1% | 94% (active) | 96% (active) | -1% | 95% (active) | 96.2% (active) | 0% | 98% (active) | 96.7% (active) | 10% | 90% (active) | 69.7% | 22% | 93% (active) | 96.8% (active) | 1% | 95% (active) | 94.2% (active)
O=C(O)[C@@H]1CCCC[C@@H]1C(=O)N(C1CCCCC1)C1CCCCC1 | -4% | 79% (active) | 45.1% | -15% | 86% (active) | 14% | 8% | 73% (active) | 59% | -7% | 96% (active) | 28.6% | -5% | 96% (active) | 9.45% | -39% | 89% (active) | 0.5%
COC(=O)c1cc(=O)n(-c2ccccc2OC)c(SC)n1 | 2% | 83% (active) | 89.5% (active) | -1% | 73% (active) | 89% (active) | 8% | 87% (active) | 92.5% (active) | -8% | 67% | 49.4% | -5% | 58% | 94.8% (active) | -2% | 79% (active) | 98.1% (active)
COc1ccccc1/C=C1\S/C(=N/Nc2nc(C)c(C(C)=O)s2)NC1=O | 20% | 29% | -14.6% | 15% | 32% | -3.1% | 20% | 39% | -0.75% | 20% | 34% | 5.4% | 17% | 43% | -18% | 15% | 36% | -7.7%
O=S(O)CCCCCSSc1ccccc1 | -1% | 12% | 22.9% | 4% | 40% | 12.1% | 3% | 36% | 30.1% | -9% | 14% | 50.5% | 11% | 73% (active) | 74.5% (active) | 4% | 31% | 48.9%
